uPA generation: blocks generation of uPA at the cell surface | cell surface uPA generation assay, qHTS | Potency, µM (titrated, usually from 38.3 µM), for the others: top-dose activity change, negative = inhibition, hits mostly inhibitors | 330,000 tested, 0.31% active | AID 540303; active means well fitted inhibition curve with a large enough effect; inconclusive means small, poorly fitted or top-dose-only effect; inactive means no such curve, though single readings can be large or run the other way; tested in mouse RAW 264.7 cells; further: on the % scale 0 is the no-effect control and ±100 the full control effect; nearly all actives have a fitted effect of over 55% in size
Chronic BCR inh: chronic active BCR signaling inhibition; Potency, µM (doses to about 46.1 µM), inactives show top-dose activity change, negative = inhibition, hits mostly inhibitors; ABC-DLBCL IkBa-CBG/CBR reporter, luminescence ratio, 4 h; AID 493014; 340,000 tested, 0.05% active; active means well fitted inhibition curve with a large enough effect in the signal ratio, with a control signal flat, not every such curve was filed as active; inconclusive means small, poorly fitted or top-dose-only effect, or effect the other way, or a change in a side signal; the % refers to the signal ratio;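 further: plate controls were basal doxycycline-induced cells for no effect and cells given 10 µM MG132 for full effect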
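TMD8 human ABC-DLBCL cells with doxycycline-inducible IκBα–green luciferase fusion and unfused red luciferase, in 0.5% FBS medium; compounds up to 46 uM, 4 h at 37C. Green/red luminescence ratio, filter-overlap corrected, fitted to concentration-response curves.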
VP16 counter: counter-screen for ROR gamma inhibitors: Gal4-VP16 reporter | Drosophila S2 Gal4-VP16 UAS-luciferase, luminescence, 20 h | Potency, µM (series often up to 53.6 µM), inactives show at the highest dose activity, negative = inhibition, actives largely listed as inhibitors | 310,000 tested, 3.5% active;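 further: Gal4-VP16 expression switched on by copper sulfate through the metallothionein promoter; on the % scale 0 is the no-effect control and ±100 the full control effect; nearly all actives have a fitted effect of over 50% in size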
Integrin act MD: activators of alpha7 integrin expression for muscular dystrophy; alpha7betagal myoblasts, beta-gal FDG fluorescence, 48 h; Potency, µM (series often up to 38.3 µM), for the others: at the top dose activation, usual class: activators; 350,000 tested, 0.064% active; AID 624291;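 further: 100% = response of the positive control SU9516; nearly all actives have a fitted effect of over 60% in size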
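Alpha7betagal+/- myoblasts (passage 13) were plated 16-24 hr, then exposed to compounds (1:260 dilution of DMSO stock) for 48 hours at 37C. After MPER lysis, β-galactosidase reporter activity was read as FDG fluorescence (ex 480/em 540) after 30 minutes.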
Mito fusion act: blocks mitochondrial division or promotes mitochondrial fusion | S. cerevisiae fusion-defective mutant growth rescue, CellTiterGlo 48 h | Potency, µM (doses to about 46.1 µM), for the others: at the highest dose growth rescue (activation), actives largely listed as activators | 320,000 tested, 0.23% active; further: % of control where 0% means no effect; nearly all actives have a fitted effect of over 45% in size
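Compounds are tested for their ability to restore growth of mitochondrial fusion-defective yeast strains at non-permissive 37C in YPEG medium over 48 hours. Viability is quantified by luciferase luminescence.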
RORg inh: inhibitors of mouse ROR gamma transcriptional activity | Drosophila S2 Gal4-RORgamma UAS-luciferase reporter, 20 h | Potency, µM (highest dose often 53.6 µM), for the others: at the highest dose activity change, negative = inhibition, hits mostly inhibitors | 310,000 tested, 5.4% active | AID 2551; further: on the % scale 0 is the no-effect control and ±100 the full control effect; nearly all actives have a fitted effect of over 60% in size
Target sequence (P51450 whole entry, looked up, the tested form may be a part): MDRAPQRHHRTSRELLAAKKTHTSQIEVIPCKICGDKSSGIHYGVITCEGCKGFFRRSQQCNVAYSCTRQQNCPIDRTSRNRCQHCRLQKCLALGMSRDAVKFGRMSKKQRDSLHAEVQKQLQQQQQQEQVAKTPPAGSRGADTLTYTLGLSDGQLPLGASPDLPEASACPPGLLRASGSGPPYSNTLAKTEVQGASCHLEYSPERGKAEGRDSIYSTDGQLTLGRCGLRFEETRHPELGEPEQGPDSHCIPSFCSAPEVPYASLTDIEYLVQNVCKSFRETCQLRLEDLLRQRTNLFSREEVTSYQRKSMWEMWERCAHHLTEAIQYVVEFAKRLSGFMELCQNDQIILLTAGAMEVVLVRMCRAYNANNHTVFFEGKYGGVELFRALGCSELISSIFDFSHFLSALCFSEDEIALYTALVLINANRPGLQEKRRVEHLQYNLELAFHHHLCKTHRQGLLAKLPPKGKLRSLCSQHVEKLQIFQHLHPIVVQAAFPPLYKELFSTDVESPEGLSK
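Drosophila Schneider cells stably carrying a metallothionein-driven Gal4 DBD–ROR gamma fusion and a UAS-Photinus luciferase reporter were exposed to compound for 1 hr, then induced with copper sulfate (700 uM final) for 20 hr at ambient temperature before luminescence reading.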
* hit, by the source's call; [ ] = remark or other dose. In the library only some 5.5% were active in any assay of this set; here they are far more common. Unless noted, the call rests on the fitted dose curve; in most records, active means well fitted curve in the direction sought with a large enough effect; inconclusive means small, poorly fitted or top-dose-only effect, or another doubt; inactive means no such curve, though single readings can be large; an effect the other way counts as inactive or inconclusive. Potency means the concentration at half of the fitted maximal effect.

S=C(NCc1cccs1)Nc1ccccc1Cl was read as uPA generation -1%, Chronic BCR inh 9%, VP16 counter 14µM*, Integrin act MD -27%, Mito fusion act -2% and RORg inh 13µM*.
Cc1ccc(C(=O)NC(=S)N2CCCCCC2)cc1 was read as uPA generation 21%, Chronic BCR inh inconclusive, Integrin act MD -19% and Mito fusion act -9%.
Screening N#Cc1c(-c2cccnc2)c2c([nH]c1=S)CCCC2 returned uPA generation 3%, Chronic BCR inh 10%, VP16 counter -26%, Integrin act MD 3%, Mito fusion act -1% and RORg inh 11µM*.
Screening NNC(=O)c1cc(Cl)ccc1Cl returned uPA generation -5%, Chronic BCR inh inconclusive, VP16 counter -87%, Integrin act MD 7%, Mito fusion act 2% and RORg inh 11µM*.
For COc1ccc2[nH]c(C)c(CCNC(=S)Nc3cccc(C)c3C)c2c1 the results were uPA generation -12%, Chronic BCR inh 0%, VP16 counter inconclusive, Integrin act MD -2%, Mito fusion act 0% and RORg inh 7.1µM*.
COc1ccccc1C(C)NC(=O)c1ccccc1SCC(=O)N1CCCC1 (stereo not given) was read as uPA generation 7%, Chronic BCR inh 7%, Integrin act MD 9% and Mito fusion act -8%.
`O=C(Cc1ccccc1)NCCC1=CCCCC1` gave uPA generation 12%, Chronic BCR inh 0%, VP16 counter -6%, Integrin act MD 9%, Mito fusion act -1% and RORg inh 18%.
`Cc1cc(O)c(C(C)C)cc1N=Cc1cc([N+](=O)[O-])ccc1O` gave uPA generation 5%, Chronic BCR inh 6%, VP16 counter inconclusive, Integrin act MD 11%, Mito fusion act -4% and RORg inh 10µM*.
O=C(COC(=O)c1ccc(-c2ccc([N+](=O)[O-])cc2)o1)NC(=O)NC1CCCCC1 was read as uPA generation -4%, Chronic BCR inh -2%, VP16 counter -20%, Integrin act MD 21%, Mito fusion act 13% and RORg inh inconclusive.
Screening COCCn1c(CCc2ccccc2)n[nH]c1=S returned uPA generation 1%, Chronic BCR inh 0%, VP16 counter inconclusive, Integrin act MD -13%, Mito fusion act -5% and RORg inh 11µM*.
For O=C(CCCc1ccccc1)NC1CC(=O)N(c2ccc(F)cc2)C1 (stereo not given) the results were Chronic BCR inh 0%.
Screening CCn1c(C)nc2cc(C(=O)NNC(=O)c3ccc(C)cc3)ccc21 returned uPA generation -6%, Chronic BCR inh 1%, Integrin act MD inconclusive and Mito fusion act 2%.
`Cc1ccccc1Nc1sc(C(=O)c2ccc(F)cc2)c(N)c1C(=O)NCCc1ccccc1` gave Chronic BCR inh 20%.
Screening CN1CCN(C(=O)C(=O)Nc2c3c(nn2-c2cccc(Cl)c2)CSC3)CC1 returned Chronic BCR inh -2%.
`Cc1ccc(/C=N/NC(=O)c2cccc(S(=O)(=O)Nc3ccccc3Cl)c2)s1` gave uPA generation 2%, Chronic BCR inh 10%, VP16 counter 5µM*, Integrin act MD -7%, Mito fusion act 3% and RORg inh 7.1µM*.
Screening CCc1ccc(N2CN(CCc3ccccc3)CNC2=S)cc1 returned uPA generation -2%, Chronic BCR inh -12%, VP16 counter 6.3µM*, Integrin act MD 30%, Mito fusion act 3% and RORg inh 1.3µM*.
`Cc1ccc(C)c(NC(=O)c2ccccn2)c1` gave Chronic BCR inh inconclusive, VP16 counter -3%, Integrin act MD 2%, Mito fusion act 5% and RORg inh -3%.
`O=C(/C=C/c1ccc([N+](=O)[O-])cc1)NCCSc1ccccc1` gave Chronic BCR inh 12%, VP16 counter inconclusive, Integrin act MD 10%, Mito fusion act 4% and RORg inh 45%.
`c1ccc(COCCCc2cnc[nH]2)cc1` gave VP16 counter 5% and RORg inh -20%.
Screening CN(C1CCCCC1)S(=O)(=O)c1ccc(NC(=O)c2ccc(Br)o2)cc1 returned uPA generation 0%, Chronic BCR inh inconclusive, VP16 counter 4%[0.365 µM], Integrin act MD -18%, Mito fusion act 11µM* and RORg inh 96%.
Screening CCCC[C@@H]1CNC(=S)N1CCC12CC3CC(CC(C3)C1)C2 returned uPA generation 10%, Chronic BCR inh 9%, VP16 counter 3.2µM*, Integrin act MD -9%, Mito fusion act 5% and RORg inh 0.56µM*.
Screening CC(C)CNC(=S)NC1CC2CCCC(C1)N2Cc1cccs1 (stereo not given) returned uPA generation -14%, Chronic BCR inh -5%, VP16 counter -28%, Integrin act MD 1%, Mito fusion act -5% and RORg inh 11µM*.
For COc1ccc(CN(CCC(c2ccccc2)c2ccc(OC(C)C)cc2)C(=O)CCl)cc1OC (stereo not given) the results were uPA generation -15%, Chronic BCR inh inconclusive, VP16 counter inconclusive, Integrin act MD -64%, Mito fusion act 12% and RORg inh 13µM*.
For Cc1cccc(C2CC3(CC(C)(C)NC(=S)N3)Oc3cc(O)ccc32)c1 (stereo not given) the results were uPA generation -3%, Chronic BCR inh inconclusive, VP16 counter -17%, Integrin act MD 14%, Mito fusion act -8% and RORg inh 10µM*.
Nc1ccc[n+](CC(=O)c2ccccc2)c1 was read as uPA generation 5%, Chronic BCR inh -1%, VP16 counter -2%, Integrin act MD inconclusive, Mito fusion act 0% and RORg inh -9%.
Screening CC1=C(C)CS(=O)N(S(=O)(=O)c2ccc(Cl)cc2)C1 (stereo not given) returned uPA generation -13%, Chronic BCR inh inconclusive, VP16 counter 6.3µM*, Integrin act MD -53%, Mito fusion act 8% and RORg inh inconclusive.
For Cc1ccc(Cn2ccsc2=NC(=O)COC(=O)c2ccc(NC(=O)CC#N)cc2)cc1 the results were uPA generation 16%, Chronic BCR inh -7%, Integrin act MD -28% and Mito fusion act -2%.
CCOC(=O)N1CCN(C(=S)NC(=O)C23CC4CC(CC(C4)C2)C3)CC1 was read as uPA generation 4%, Chronic BCR inh -2%, VP16 counter inconclusive, Integrin act MD 0%, Mito fusion act -6% and RORg inh 3.5µM*.
